Here are results for 23 sequences from PMC5700166.

The target in this experiment is T1, GST-Co-NF-kB (Capsaspora owczarzaki, UniProt F1ARL5 200-546).
T1 sequence: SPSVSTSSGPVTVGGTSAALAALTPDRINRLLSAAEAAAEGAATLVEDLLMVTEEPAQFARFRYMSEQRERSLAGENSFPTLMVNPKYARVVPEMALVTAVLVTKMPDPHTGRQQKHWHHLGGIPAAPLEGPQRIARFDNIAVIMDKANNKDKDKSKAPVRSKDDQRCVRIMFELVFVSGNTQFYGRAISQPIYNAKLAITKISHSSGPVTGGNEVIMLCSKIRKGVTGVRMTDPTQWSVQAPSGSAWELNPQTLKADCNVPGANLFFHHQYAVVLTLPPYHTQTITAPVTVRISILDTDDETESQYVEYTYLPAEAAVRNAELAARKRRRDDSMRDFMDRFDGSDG
The experiment can be described thus: protein-binding microarray (PBM); PBM: ~300 nM protein, 6 mM HEPES pH 7.8, 80 mM KCl, 0.5 mM EDTA, 0.5 mM EGTA, 6% glycerol, 35 ng/ul poly-dIdC, 1% milk, 1 h, room temperature; Ap Aiptasia and Nv Nematostella (sea anemones) / Co Capsaspora / Aq Amphimedon (sponge) / Dm Drosophila / Hu human; RHD is the Rel homology domain; high values mean tight binding. Conditions: dsDNA, one strand shown.
Consider “CCGATTAACATCAGATACCAGGGTGATGTTAATCGGGTCTTGATTCGCTTGACGCTGCTG”, for which the binding signal is 1.09 z-score.

For “CCGATTAACATCAGGGTGTAGTTTGATGTTAATCGGGTCTTGATTCGCTTGACGCTGCTG”, the binding signal turned out to be 1.14 z-score.

The sequence “CCGATTAACATCAGTAGGTGAAGTGATGTTAATCGGGTCTTGATTCGCTTGACGCTGCTG” gave a binding signal of 1.02 z-score.

“CCGATTAACATCACCCATTTCCGTGATGTTAATCGGGTCTTGATTCGCTTGACGCTGCTG” gave a binding signal of 1.41 z-score.

Turning to “CCGATTAACATCATACCTCCCGTTGATGTTAATCGGGTCTTGATTCGCTTGACGCTGCTG”, the binding signal was determined as 1.01 z-score.

The sequence “CCGATTAACATCAACGTGATTTGTGATGTTAATCGGGTCTTGATTCGCTTGACGCTGCTG” registered a binding signal of 1.11 z-score.

Take “CCGATTAACATCACCTTCTTTACTGATGTTAATCGGGTCTTGATTCGCTTGACGCTGCTG”: the binding signal was found to be 1.57 z-score.

Regarding “CCGATTAACATCACAATAACGGGTGATGTTAATCGGGTCTTGATTCGCTTGACGCTGCTG”, the binding signal is 1.26 z-score.

“CCGATTAACATCAATGTCGGTGGTGATGTTAATCGGGTCTTGATTCGCTTGACGCTGCTG” showed a binding signal of 1.2 z-score.

On to “CCGATTAACATCACACCCGCAACTGATGTTAATCGGGTCTTGATTCGCTTGACGCTGCTG”, for which the binding signal was found to be 1.54 z-score.

For the sequence “CCGATTAACATCACCCGCTTTATTGATGTTAATCGGGTCTTGATTCGCTTGACGCTGCTG”, the binding signal is 1.23 z-score.

For the sequence “CCGATTAACATCACAAATTTTCCTGATGTTAATCGGGTCTTGATTCGCTTGACGCTGCTG”, the binding signal was 1.2 z-score.

“CCGATTAACATCACCCACGAGGGTGATGTTAATCGGGTCTTGATTCGCTTGACGCTGCTG” registered a binding signal of 1.35 z-score.

Consider “CCGATTAACATCAGCCATATTTGTGATGTTAATCGGGTCTTGATTCGCTTGACGCTGCTG”, for which the binding signal was 1.13 z-score.

Sequence “CCGATTAACATCACCCACGACGATGATGTTAATCGGGTCTTGATTCGCTTGACGCTGCTG” showed a binding signal of 1.01 z-score.

Turning to “CCGATTAACATCAGGAAAAAAACTGATGTTAATCGGGTCTTGATTCGCTTGACGCTGCTG”, the binding signal turned out to be 1.06 z-score.

“CCGATTAACATCACGGTGTGGGTTGATGTTAATCGGGTCTTGATTCGCTTGACGCTGCTG” registered a binding signal of 1.37 z-score.

For the sequence “CCGATTAACATCATGTCGGGTGATGATGTTAATCGGGTCTTGATTCGCTTGACGCTGCTG”, the binding signal is 1.26 z-score.

The sequence “CCGATTAACATCAGGTCACCCCATGATGTTAATCGGGTCTTGATTCGCTTGACGCTGCTG” gave a binding signal of 2.51 z-score.

Consider “CCGATTAACATCACCCTACAAGTTGATGTTAATCGGGTCTTGATTCGCTTGACGCTGCTG”, for which the binding signal was found to be 3.08 z-score.

In the case of “CCGATTAACATCACCAAGTATAGTGATGTTAATCGGGTCTTGATTCGCTTGACGCTGCTG”, the binding signal was found to be 1.42 z-score.

Take “CCGATTAACATCAGGGAGCGGTTTGATGTTAATCGGGTCTTGATTCGCTTGACGCTGCTG”: the binding signal came to 1.07 z-score.

Regarding “CCGATTAACATCAGGGTATAACGTGATGTTAATCGGGTCTTGATTCGCTTGACGCTGCTG”, the binding signal turned out to be 1.1 z-score.
